# Assay results reported in the supplement of paper PMC8728848.
# The full list was thinned out, with the strongest signals kept by preference.
# Legend:
# Assay in all cases: glycan array binding signal (z-score within array); higher = stronger binding
# Conditions in all cases: glycan notation: IUPAC condensed, linker removed
# [1] = target: Fuc(a1-2)Gal(b1-3)[Fuc(a1-4)]GlcNAc
# Method in brief: (§1)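 Columns mapping to the same glycan were averaged after glycan names were converted to IUPAC-condensed notation. The data come from 3228 arrays in the Consortium for Functional Glycomics database, limited to those with an available protein sequence. Binding is reported as a within-array Z-score averaged across arrays of one protein sequence and across linkers.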
# [2] = target: Fuc(a1-2)Gal(b1-3)[Fuc(a1-4)]GlcNAc(b1-2)Man(a1-3)[Fuc(a1-2)Gal(b1-3)[Fuc(a1-4)]GlcNAc(b1-2)Man(a1-6)]Man(b1-4)GlcNAc(b1-4)GlcNAc
# Method in brief: as §1
# [3] = target: Fuc(a1-2)Gal(b1-3)[Fuc(a1-4)]GlcNAc(b1-3)[Fuc(a1-3)[Gal(b1-4)]GlcNAc(b1-6)]Gal(b1-4)Glc
# Method in brief: as §1
# Fuc(a1-2)Gal6S(b1-4)Glc = target: Fuc(a1-2)Gal6S(b1-4)Glc
# Method in brief: as §1
# [4] = target: Fuc(a1-2)[Gal(a1-3)]Gal(b1-3)GlcNAc
# Method in brief: as §1
# [5] = target: Fuc(a1-2)[GalNAc(a1-3)]Gal(b1-3)GalNAc(a1-3)[Fuc(a1-2)]Gal(b1-4)GlcNAc
# Method in brief: as §1
# [6] = target: Fuc(a1-2)[GalNAc(a1-3)]Gal(b1-3)GlcNAc(b1-3)GalNAc
# Method in brief: as §1
# [7] = target: Fuc(a1-2)[GalNAc(a1-3)]Gal(b1-3)GlcNAc(b1-6)GalNAc
# Method in brief: as §1
# [8] = target: Fuc(a1-2)[GalNAc(a1-3)]Gal(b1-4)GlcNAc(b1-2)Man(a1-3)[Fuc(a1-2)[GalNAc(a1-3)]Gal(b1-4)GlcNAc(b1-2)Man(a1-6)]Man(b1-4)GlcNAc(b1-4)GlcNAc
# Method in brief: as §1
# [9] = target: Fuc(a1-3)[Gal(b1-4)]GlcNAc
# Method in brief: as §1
# [10] = target: Fuc(a1-3)[Gal(b1-4)]GlcNAc(b1-3)Gal(b1-4)[Fuc(a1-3)]GlcNAc(b1-3)Gal(b1-4)[Fuc(a1-3)]GlcNAc
# Method in brief: as §1
# [11] = target: Fuc(a1-3)[Gal(b1-4)]GlcNAc(b1-4)Gal(b1-4)[Fuc(a1-3)]GlcNAc(b1-4)Gal(b1-4)[Fuc(a1-3)]GlcNAc
# Method in brief: as §1
# [12] = target: Fuc(a1-3)[Gal3S(b1-4)]Glc
# Method in brief: as §1
# [13] = target: Gal(a1-3)Gal(b1-4)GlcNAc(b1-6)GalNAc
# Method in brief: as §1
# [14] = target: Gal(a1-3)Gal(b1-4)[Fuc(a1-3)]GlcNAc
# Method in brief: as §1
# [15] = target: Gal(a1-4)Gal(b1-3)GlcNAc(b1-2)Man(a1-3)[Gal(a1-4)Gal(b1-3)GlcNAc(b1-2)Man(a1-6)]Man(b1-4)GlcNAc(b1-4)GlcNAc
# Method in brief: as §1
# [16] = target: Gal(b1-3)GalNAc(b1-4)[Neu5Ac(a2-3)]Gal(b1-4)Glc
# Method in brief: as §1
# [17] = target: Gal(b1-3)[Neu5Ac(a2-6)]GlcNAc(b1-6)Gal(b1-4)Glc
# Method in brief: as §1
# [18] = target: Gal(b1-4)GlcNAc(b1-2)Man(a1-3)[Gal(b1-4)GlcNAc(b1-2)Man(a1-6)][Gal(b1-4)GlcNAc(b1-4)]Man(b1-4)GlcNAc(b1-4)[Fuc(a1-6)]GlcNAc
# Method in brief: as §1
# [19] = target: Gal(b1-4)GlcNAc(b1-2)Man(a1-3)[Man(a1-6)]Man(b1-4)GlcNAc(b1-4)GlcNAc
# Method in brief: as §1
# [20] = target: Gal(b1-4)GlcNAc(b1-2)Man(a1-6)[GlcNAc(b1-2)Man(a1-3)]Man(b1-4)GlcNAc(b1-4)GlcNAc
# Method in brief: as §1
# [21] = target: Gal(b1-4)GlcNAc(b1-2)[Gal(b1-4)GlcNAc(b1-4)]Man(a1-3)[Gal(b1-4)GlcNAc(b1-2)[Gal(b1-4)GlcNAc(b1-6)]Man(a1-6)]Man(b1-4)GlcNAc(b1-4)GlcNAc
# Method in brief: as §1
# [22] = target: Gal(b1-4)GlcNAc(b1-3)Gal(b1-4)GlcNAc
# Method in brief: as §1
# Gal(b1-4)GlcNAc6P = target: Gal(b1-4)GlcNAc6P
# Method in brief: as §1
# Gal3S(b1-3)GlcNAc = target: Gal3S(b1-3)GlcNAc
# Method in brief: as §1
# [23] = target: Gal3S(b1-4)[Fuc(a1-3)]Glc6S
# Method in brief: as §1
# Gal3S6S(b1-4)GlcNAc6S = target: Gal3S6S(b1-4)GlcNAc6S
# Method in brief: as §1
binder,measurement,setting,value
"Siglec-F (Mus musculus), Q920G3 (protein) MRWAWLLPLLWAGCLATDGYSLSVTGSVTVQEGLCVFVACQVQYPNSKGPVFGYWFREGANIFSGSPVATNDPQRSVLKEAQGRFYLMGKENSHNCSLDIRDAQKIDTGTYFFRLDGSVKYSFQKSMLSVLVIALTEVPNIQVTSTLVSGNSTKLLCSVPWACEQGTPPIFSWMSSALTSLGHRTTLSSELNLTPRPQDNGTNLTCQVNLPGTGVTVERTQQLSVIYAPQKMTIRVSWGDDTGTKVLQSGASLQIQEGESLSLVCMADSNPPAVLSWERPTQKPFQLSTPAELQLPRAELEDQGKYICQAQNSQGAQTASVSLSIRSLLQLLGPSCSFEGQGLHCSCSSRAWPAPSLRWRLGEGVLEGNSSNGSFTVKSSSAGQWANSSLILSMEFSSNHRLSCEAWSDNRVQRATILLVSGPKVSQAGKSETSRGTVLGAIWGAGLMALLAVCLCLIFFTVKVLRKKSALKVAATKGNHLAKNPASTINSASITSSNIALGYPIQGHLNEPGSQTQKEQPPLATVPDTQKDEPELHYASLSFQGPMPPKPQNTEAMKSVYTEIKIHKC",glycan array binding signal (z-score),[1],-0.132
same,glycan array binding signal (z-score),[2],-0.079
same,glycan array binding signal (z-score),[3],-0.122
same,glycan array binding signal (z-score),Fuc(a1-2)Gal6S(b1-4)Glc,-0.123
same,glycan array binding signal (z-score),[4],-0.115
same,glycan array binding signal (z-score),[5],-0.104
same,glycan array binding signal (z-score),[6],-0.094
same,glycan array binding signal (z-score),[7],-0.114
same,glycan array binding signal (z-score),[8],-0.049
same,glycan array binding signal (z-score),[9],-0.117
same,glycan array binding signal (z-score),[10],-0.115
same,glycan array binding signal (z-score),[11],-0.121
same,glycan array binding signal (z-score),[12],-0.146
same,glycan array binding signal (z-score),[13],-0.146
same,glycan array binding signal (z-score),[14],-0.123
same,glycan array binding signal (z-score),[15],0.083
same,glycan array binding signal (z-score),[16],-0.109
same,glycan array binding signal (z-score),[17],-0.091
same,glycan array binding signal (z-score),[18],-0.095
same,glycan array binding signal (z-score),[19],0.022
same,glycan array binding signal (z-score),[20],-0.13
same,glycan array binding signal (z-score),[21],-0.127
same,glycan array binding signal (z-score),[22],-0.096
same,glycan array binding signal (z-score),Gal(b1-4)GlcNAc6P,-0.111
same,glycan array binding signal (z-score),Gal3S(b1-3)GlcNAc,-0.108
same,glycan array binding signal (z-score),[23],0.156
same,glycan array binding signal (z-score),Gal3S6S(b1-4)GlcNAc6S,-0.104
